The campaign covered roughly 16,000 compounds. About 5,800 (36%) were called active. Not shown: some 23% with an inconclusive outcome. This is one part of the list. Values without a mark were called inactive. Calls follow the shape of the dose curve; as a rule, active = well fitted curve in the direction sought with a large enough effect; inconclusive = small, poorly fitted or top-dose-only effect, or effect the other way; inactive = no such curve, though single readings can be large or run the other way.
% is scaled to controls: 0 for no effect and ±100 for the full control effect.

Chain of Cytochrome P450 2C19 (Homo sapiens) (P33261 whole entry, looked up): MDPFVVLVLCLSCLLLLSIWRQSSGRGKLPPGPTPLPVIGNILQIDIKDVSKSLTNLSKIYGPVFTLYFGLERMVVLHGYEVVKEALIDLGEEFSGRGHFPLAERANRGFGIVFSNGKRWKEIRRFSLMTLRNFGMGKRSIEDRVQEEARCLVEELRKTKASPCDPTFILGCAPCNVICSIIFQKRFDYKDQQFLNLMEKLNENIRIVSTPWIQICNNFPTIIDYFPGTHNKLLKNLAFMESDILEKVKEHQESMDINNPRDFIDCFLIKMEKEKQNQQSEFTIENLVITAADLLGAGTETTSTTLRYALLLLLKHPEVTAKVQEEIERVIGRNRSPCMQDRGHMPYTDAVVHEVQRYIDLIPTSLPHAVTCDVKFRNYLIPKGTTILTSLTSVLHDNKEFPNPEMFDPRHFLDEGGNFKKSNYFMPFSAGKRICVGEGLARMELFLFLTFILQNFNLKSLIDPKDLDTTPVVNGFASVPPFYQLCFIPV

The test concerns the target Cytochrome P450 2C19 (Homo sapiens) (UniProt P33261). As to the kind of experiment: Cytochrome panel assay with activity outcomes. The settings on record: recombinant CYP, pro-luciferin dealkylation, luminescence, p450-cyp2c19; series mostly up to 57.1 µM. The method, then: The P450 gene superfamily is involved in the metabolism and clearance of xenobiotics. This assay used various human CYP P450 isozymes to measure the dealkylation of various pro-luciferin substrates to luciferin. The luciferin is then measured by luminescence after the addition of a luciferase detection reagent. Pro-luciferin substrate concentration in the assay was equal to its KM for its CYP P450 isozyme. Inhibitors and some substrates limit the production of luciferin, and decrease measured luminescence.
NCGC Assay Protocol Summary:
1, Reagent, 2 uL, Isozyme and Pro-Luciferin
2, Library compounds, 23 nl, 40 uM to 0.24 nM dilution series
3, Controls, 23 nl, Isozyme specific inhibitor
4, Reagent, 2 uL, NADPH regeneration solution
5, Incubation time, 60 min, Isozyme specific temperature
6, Reagent, 4ul, Detection reagent
7, Incubation time, 20 min, Isozyme specific temperature
8, Detection, 1 sec, ViewLux luminescent read
The luciferase-based P450-GloTM Screening Systems were obtained from Promega (Madison, WI) for CYP 1A2 (V9770), CYP 2C9 (V9790), CYP2 C19 (V9880), CYP 2D6 (V9890), and CYP 3A4 Luciferin-PPXE (V9910) and were adapted for 1,536-well microplates and an automated protocol. The control compounds furafylline for 1A2 (F124), sulfaphenazole for CYP 2C9 (S0758), ketoconazole for CYP 2C19 (K1003), quinidine for 2D6 (Q3625), and ketoconazole for 3A4 (K1003) were purchased from Sigma Aldrich (St. Louis, MO). Recombinant P450 enzymes were obtained from baculovirus constructs expressed in insect cells (BD/Gentest).
Medium-binding white solid Kalypsys plates used. Mixtures kept on ice. 1A2: 10 nM 1A2, 100 uM Luc-ME, 100 mM KPO4; 2C9: 10 nM 2C9, 100 uM Luc-H, 25 mM KPO4; 2C19: 5 nM 2C19, 10 uM Luc-H EGE, 50 mM KPO4; 2D6: 5 nM 2D6, 30 uM Luc-ME EGE, 100 mM KPO4; 3A4: 10 nM, 25 uM Luc-PPXE. All amounts are reflected in their final concentration, working concentration is 2x.
NADPH regeneration solution: 1.3 mM NADP+, 3.3 mM glucose-6-phosphate, 3.3 mM MgCl2, 0.4 U/mL glucose-6-phosphate dehydrogenase for all isozymes, 200 mM KPO4 for 3A4. Mixture prepared at RT but kept on ice during automated run.
RT incubation in auxilliary plate hotel for 1A2, 2D6, and 3A4; 37C for 2C9 and 2C19.
Keywords: P450, CYP1A2, CYP2C19, CYP2C9, CYP2D6, CYP3A4, Luciferase, MLSMR, MLSCN, NIH Roadmap, qHTS, NCGC
Regarding `NP(N)(=O)NC(=O)c1ccc(F)cc1`, the AC50 (usually the midpoint of the concentration-response curve, whichever way the signal moves) was “inactive”. The same measure, in the same setting: the value for `COc1cc(C[C@H](C)N)c(OC)cc1I` was “inactive”. For the compound `N#CCCN`, the AC50 entry was “inactive”. Regarding `c1ccc(CCN2CCCCCC2)nc1`, the activity, negative = inhibition is 38.1% [at 11.4 µM].

In the case of `C[C@]12CC[C@H]3c4ccc(O)cc4CC[C@@H]3[C@H]1CC[C@@H]2OP(=O)(O)O`, the activity, negative = inhibition was 34.7% [at 11.4 µM]. Same read-out and setting: the value for `C[N+]1(C)C2CC[C@H]1CC(OC(=O)[C@@H](CO)c1ccccc1)C2` (stereo partly specified) was 14.6% [at 11.4 µM]. The same measure, in the same setting: then `CC1(C)[C@@H]2CC[C@]1(C)CN(CCC[N+](C)(C)C)C2`, with 6.07% [at 11.4 µM]. On to `c1ccc(N2CC[C@@]3(CCCNC3)C2)nc1`, for which the AC50 result is “inactive”. The same measure, in the same setting: the value for `Cc1ccccc1OCCN=Cc1c(O)n(C)c(=O)n(C)c1=O` was 10 µM (active). The same measure, in the same setting: the value for `O=C(O)c1ccccc1Nc1cccc(C(F)(F)F)c1` was “inactive”. Regarding `CCCN(CCC)C1Cc2cc(OC)c(OC)cc2C1`, the AC50 result was “inactive”.

In the case of `CC(C)n1cnc2c(C(=O)N[C@H]3CN4CCC3CC4)cc(Cl)cc21`, the concentration at half-maximal activity (AC50) was 1 µM (active).

Turning to `O=C1C=C2C=C[C@H]3C[C@@]2(O1)[C@H]1CCCCN31`, the AC50 entry is “inactive”.

Consider `O=C(O)CP(=O)(O)c1ccc(Cl)cc1`, for which the AC50 entry is “inactive”.

As to `N[C@H](C(=O)O)c1cc(=O)[nH]o1`, the AC50 entry was “inactive”. The same measure, in the same setting: then `Cc1ccc(N2C(=O)/C(=C/c3ccc(CN(CCC#N)S(C)(=O)=O)o3)C(=O)NC2=S)cc1C`, with 10 µM (active). As to `CN(C)CCCNc1c2c(nc3ccc(Cl)cc13)CCCC2`, the activity, negative = inhibition was 23.5% [at 11.4 µM].

Regarding `O=C(Nc1ccc(Cl)cc1)Nc1nccs1`, the concentration at half-maximal activity (AC50) is 25.1 µM (active). The same measure, in the same setting: the value for `O=C(CCCN1CCC(n2c(=O)[nH]c3ccccc32)CC1)c1ccc(F)cc1` was “inactive”. For the compound `CC[C@H](CO)NC(=O)[C@@H]1C=C2c3cccc4c3c(cn4C)C[C@@H]2N(C)C1`, the AC50 result was “inactive”. Same read-out and setting: the value for `CCC(COC(=O)NC)NC(=O)Oc1ccccc1` (stereo unspecified) was “inactive”; that for `COc1ccn(C)c(=O)c1C#N` was “inactive”; that for `C(=NC12CN3CN(CN(C3)C1)C2)c1cccs1` was “inactive”. On the same count and under the same terms, the value for `O=C1NCN(c2ccccc2)C12CCN(CCCOc1ccc(F)cc1)CC2` was “inactive”. As to `O=C(O)[C@@H]1[C@H](C(=O)O)[C@]2(Cl)C(Cl)=C(Cl)[C@@]1(Cl)C2(Cl)Cl`, the activity, negative = inhibition was -2.94% [at 11.4 µM]. As for `CCCCc1ccc(-c2nc(NC(=O)C3C4CCC(O4)C3C(=O)O)sc2C)cc1` (stereo unspecified), the AC50 was 3.98 µM (active). `CCCN(CCC)[C@@H]1CCc2ccc(O)cc2C1`: the AC50 result is “inactive”. On the same count and under the same terms, the value for `CC(C)C[C@H]1C(=O)N2CCC[C@@H]2[C@]2(O)O[C@](NC(=O)[C@H]3C=C4c5cccc6[nH]c(Br)c(c56)C[C@H]4N(C)C3)(C(C)C)C(=O)N12` was “inactive”. Still for that read-out and setting: then `O=C(O)c1cc[c]([Hg][S]c2ncnc3nc[nH]c23)cc1`, with 0.631 µM (active). For the compound `COc1ccc(C(=O)c2c(C)n(CCN3CCOCC3)c3cc(I)ccc23)cc1`, the AC50 entry is “inactive”. Take `N[C@@H](Cc1ccccc1)P(=O)(O)O`: the activity, negative = inhibition is -2.53% [at 11.4 µM]. Take `NC(=O)c1ccc(C(=O)Nc2ccc([As](=O)(O)O)cc2)cc1`: the activity, negative = inhibition is 10.2% [at 11.4 µM]. `CCCCN(CCCC)CCC(O)c1cc2c(Cl)cc(Cl)cc2c2cc(C(F)(F)F)ccc12` (stereo unspecified): the AC50 entry was “inactive”. Turning to `CC(=O)OC1=CC2=CC[C@H]3[C@H]4CCC(=O)[C@@]4(C)CC(=O)[C@]3(S)[C@]2(C)CC1`, the activity, negative = inhibition was -14.8% [at 11.4 µM]. Still for that read-out and setting: then `CCC1=C(C[C@H]2NCCc3cc(OC)c(OC)cc32)C[C@H]2c3ccccc3CCN2C1`, with -4.76% [at 11.4 µM]. Turning to `COC1(CS(=O)c2ccccc2)CCN(CCc2c[nH]c3ccc(F)cc23)CC1` (stereo unspecified), the AC50 entry was “inactive”. Same read-out and setting: then `C[N+](C)(C)CC#CCN1CCCC1=O`, with “inactive”.

Consider `CCCN1CCO[C@@H]2c3cc(O)ccc3OC[C@H]21`, for which the AC50 entry was “inactive”. `O=C(Oc1ccccc1)N1CCC[C@@]2(CCN(C(c3ccccc3)c3ccccc3)C2)C1`: the AC50 result is “inactive”. On the same count and under the same terms, then `NS(=O)(=O)c1cc([C@@]2(O)NC(=O)c3ccccc32)ccc1Cl`, with “inactive”. Still for that read-out and setting: the value for `CN[C@H](Cc1ccccc1)c1cccc(OC)c1O` was 2 µM (active).

Consider `CC(C)(C)NC[C@H](O)c1cc(Cl)c(N)c(Cl)c1`, for which the activity, negative = inhibition is 29% [at 25.6 µM]. Regarding `CCNC(=O)[C@@H]1O[C@@H](n2cnc3c(N)ncnc32)[C@H](O)[C@H]1O`, the AC50 result was “inactive”.

Consider `N[C@H](CCC(=O)N[C@H](CSN=O)C(=O)NCC(=O)O)C(=O)O`, for which the concentration at half-maximal activity (AC50) is 1.58 µM (active).

As to `COCCn1c(SCc2nc3sc(C(=O)OC)c(C)c3c(=O)[nH]2)nc2ccccc21`, the concentration at half-maximal activity (AC50) is 0.708 µM (active).

On to `C[C@@]12CC[C@@H]3[C@H](CCC4=CC(=O)CC[C@]43C)[C@@H]1CC[C@@H]2C(=O)COS(=O)(=O)c1ccc(Br)cc1`, for which the activity, negative = inhibition is -21.8% [at 11.4 µM].

Source of the values: PubChem BioAssay AID1851 (National Center for Advancing Translational Sciences (NCATS), 2009).
